# Reference: ChEMBL document CHEMBL3988442, “University of Dundee, Small-Polar-MMV Screening Library” (2021)
# In all, about 66,000 compounds went through this assay and about 960 (1.5%) showed an effect of 50% or more. This is one part of a sample in which strong results are shown more often than they occur.
# Test system: Trypanosoma brucei
# Test: Trypanosoma brucei 72 hour study
# Type: functional, organism-based
# Design: scale not given: in the data most compounds retested in dose-response had high values
structure (smiles),measurement,setting,value
Cn1cc(C(O)CNC(=O)c2ccc(F)cc2Cl)cn1 (centres undefined),Percent Effect,"30 µM, 30.03 µM",3.538%
CCN1Cc2nc(OC)c(CNC(=O)CCC3CCCC3)cc2C1=O,Percent Effect,"30 µM, 30.03 µM",-13.67%
O=C(C1CC=CC1)N1C[C@@H](OCc2cccnc2)[C@H]2OCCC[C@H]21.O=C(O)C(F)(F)F,Percent Effect,"30 µM, 30.03 µM",39.05%
CCc1nccn1-c1cncc(C2CCCN2)n1.Cl (centres undefined),Percent Effect,"30.3 µM, […]",-8.115%
N#Cc1cccc(CN2Cc3nccn3CC(CN3CCCC3)C2)c1.O=C(O)C(F)(F)F.O=C(O)C(F)(F)F (centres undefined),Percent Effect,"30 µM, 30.03 µM",-41.66%
Cc1cc(N2CCC(CC(N)=O)CC2)nc(-c2ccncc2)n1,Percent Effect,"30.3 µM, […]",0.7336%
CC(=O)NCC1CCN(c2cc(C)nc(-c3ccncc3)n2)CC1,Percent Effect,10 µM,-42.73%
Cc1cc(N2CCC(Cc3ccccc3)CC2)nc(-c2ccncc2)n1,Percent Effect,"30.3 µM, […]",99.65%
Cc1ccc(C(=O)N2CCC3(CC2)CC(N2CCCC2)C3)cc1.O=C(O)C(F)(F)F,Percent Effect,"30.3 µM, […]",-4.803%
Cc1ccc(N2CCC3(CN(Cc4cccs4)CCC3(F)F)C2)nn1.O=C(O)C(F)(F)F (centres undefined),Percent Effect,"30.3 µM, […]",-34.83%
Cc1ccc(CN2CCn3c(C(=O)N(C)C)cnc3C2)cc1.O=C(O)C(F)(F)F,Percent Effect,"30.3 µM, […]",-165%
Cl.Cn1cc([C@@H]2CN(S(C)(=O)=O)C[C@H]2N)c2ccncc21,Percent Effect,"30.3 µM, […]",-16.68%
Cl.Cn1cc([C@@H]2CN(S(=O)(=O)c3cccnc3)C[C@H]2N)c2ccncc21,Percent Effect,"30.3 µM, […]",-9.979%
Cl.Cn1cc([C@@H]2CN(S(=O)(=O)c3ccccc3F)C[C@H]2N)c2ccncc21,Percent Effect,"30.3 µM, […]",53.59%
COCCN1C[C@H](OCc2csc(C)n2)[C@H]2COC[C@H]21.O=C(O)C(F)(F)F.O=C(O)C(F)(F)F,Percent Effect,"30 µM, 30.03 µM",-14.33%
O=C(NCc1cccs1)[C@H]1CC[C@@H]2[C@@H](CCN2C2CCC2)O1.O=C(O)C(F)(F)F,Percent Effect,"30 µM, 30.03 µM",-12.3%
COCCOc1ccc(C(=O)N2CCCC(n3cncn3)C2)cn1 (centres undefined),Percent Effect,"30.3 µM, […]",-14.96%
Nc1cc(C(=O)N2CCC(Oc3cccc(C(F)(F)F)c3)CC2)ccn1,Percent Effect,"30.3 µM, […]",19.92%
FC(F)(F)c1ccccc1CCC1CCCN(Cc2cscn2)C1 (centres undefined),Percent Effect,"30.3 µM, […]",51.05%
Fc1cnc(N2C[C@@H]3COC[C@]3(COc3ccccn3)C2)nc1.O=C(O)C(F)(F)F.O=C(O)C(F)(F)F,Percent Effect,"30.3 µM, […]",-2.43%
CN(CCO)CC1COCCN1C(=O)C1(c2cccs2)CCCC1.O=CO (centres undefined),Percent Effect,"30.3 µM, […]",95.25%
Cc1cc(S(=O)(=O)N(CC(N)=O)CC(C)C)ccc1Br,Percent Effect,"30.3 µM, […]",1.83%
COC(=O)[C@H](CCSC)NC(=O)Cn1ccc2c(Cl)cccc21,Percent Effect,"30 µM, 30.03 µM",-28.3%
Cc1ccc(C)c(-n2cc(CN3CC[C@@H](O)C3)c(-c3ccccc3)n2)c1,Percent Effect,"30.3 µM, […]",100.3%
Cn1cc(C(=O)N2C[C@H]3C[C@H](Oc4ccccc4)C[C@H]3C2)cn1,Percent Effect,"30.3 µM, […]",8.793%
CCn1ncc2c1C(COCC1CC1)CN(C(=O)c1ccncn1)C2.O=C(O)C(F)(F)F (centres undefined),Percent Effect,"30 µM, 30.03 µM",-0.6882%
O=C(O)C(F)(F)F.O=C(O)C(F)(F)F.c1csc(CN2Cc3nc(CN4CCCC4)oc3C2)c1,Percent Effect,"30.3 µM, […]",-24.4%
CC1=C[C@@H](CN2CCCC2)[C@H](C(C)C)C[C@H]1Cc1nnc(C)o1,Percent Effect,"30 µM, 30.03 µM",17.59%
O=C1NCC2(CCCN(CCc3ccccc3)C2)Oc2ccccc21 (centres undefined),Percent Effect,"30.3 µM, […]",-38.35%
